PubChem BioAssay AID1445 (SRMLSC, 2008)
The whole screen tested about 220,000 compounds, of which about 910 (0.41%) were called active.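 The calls were made as follows: active = primary inhibition above the hit cutoff, then over 50% inhibition at one or more dose response concentrations (cut at about 23% in these data, passing the limit was not always enough); inconclusive = conflicting primary data, or primary hits not chosen for dose response; inactive = low primary inhibition, or under 50% at every dose.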 Only a selection was taken, and actives are over-represented in it overall. Measured potencies and affinities stand elsewhere.

biological target: Aminopeptidase N (Plasmodium falciparum (isolate 3D7)) (UniProt O96935); test: malaria alanyl aminopeptidase activity blockers – biochemical, fluorogenic H-Leu-NHMec substrate, 1536-well (AID 1445); settings: recombinant M1AAP, H-Leu-NHMec fluorogenic kinetic assay; at 30 µM, active compounds read high unless noted;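 also: plate controls were DMSO full reaction for no effect and no enzyme background for full effect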
Sequence (O96935 whole entry, looked up): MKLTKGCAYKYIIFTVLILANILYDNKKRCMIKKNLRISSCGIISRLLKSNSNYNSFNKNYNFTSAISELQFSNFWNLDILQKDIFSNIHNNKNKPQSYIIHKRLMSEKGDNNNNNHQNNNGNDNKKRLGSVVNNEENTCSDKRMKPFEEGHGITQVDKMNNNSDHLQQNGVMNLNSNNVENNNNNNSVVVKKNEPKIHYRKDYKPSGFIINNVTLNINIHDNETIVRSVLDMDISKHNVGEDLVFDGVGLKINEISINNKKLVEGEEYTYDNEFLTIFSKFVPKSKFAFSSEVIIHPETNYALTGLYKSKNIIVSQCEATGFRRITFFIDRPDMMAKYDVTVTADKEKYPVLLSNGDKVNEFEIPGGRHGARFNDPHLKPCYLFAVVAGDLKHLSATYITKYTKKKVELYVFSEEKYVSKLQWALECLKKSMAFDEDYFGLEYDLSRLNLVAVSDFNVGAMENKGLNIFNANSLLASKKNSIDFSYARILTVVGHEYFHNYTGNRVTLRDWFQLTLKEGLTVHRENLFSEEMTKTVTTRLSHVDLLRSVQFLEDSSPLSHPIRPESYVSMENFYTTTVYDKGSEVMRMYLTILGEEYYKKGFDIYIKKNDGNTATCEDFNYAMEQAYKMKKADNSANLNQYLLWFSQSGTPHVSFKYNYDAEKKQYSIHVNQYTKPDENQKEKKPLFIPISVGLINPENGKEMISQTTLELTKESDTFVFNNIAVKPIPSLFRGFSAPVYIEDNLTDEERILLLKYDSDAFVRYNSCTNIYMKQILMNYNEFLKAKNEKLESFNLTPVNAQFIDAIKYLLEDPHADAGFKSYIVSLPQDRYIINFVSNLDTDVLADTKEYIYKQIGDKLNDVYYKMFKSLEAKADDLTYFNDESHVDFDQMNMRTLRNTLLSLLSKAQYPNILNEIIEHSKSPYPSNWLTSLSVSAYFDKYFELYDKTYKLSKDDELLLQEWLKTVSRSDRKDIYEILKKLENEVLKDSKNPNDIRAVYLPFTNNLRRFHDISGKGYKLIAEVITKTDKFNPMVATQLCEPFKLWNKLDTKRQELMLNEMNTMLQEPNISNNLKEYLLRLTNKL

inhibition, inactive:
Cc1ccc(C(C(=O)NC2CCCC2)N(Cc2cccs2)C(=O)c2csnn2)o1 (stereo not given) 7.36%
O=C1CCC(C(=O)OCc2ccccc2)N1 (stereo not given) 2.24%
O=C1c2ccccc2C(=O)N1c1ccc(-c2nc3ccccc3o2)cc1 -1.24%
CCOC(=O)C1=C(O)/C(=C/c2cc(OC)c(OC)c(OC)c2)SC1=Nc1ccc(OC)cc1 0.13%
Cc1ccc(-c2cc(C(=O)O)c3ccccc3n2)c(C)c1 3.63%
Nc1cc2c(cc1[N+](=O)[O-])OCO2 7.4%
CC(=O)c1sc(-c2ccc(F)cc2)cc1NS(=O)(=O)c1ccc(C)cc1 0.65%
COc1cc(OC)c(-c2c3cc(O)c(=O)cc-3oc3cc(O)c(O)cc23)cc1OC 22.9%
COc1cc(/C=C(\C#N)c2nc3ccc(C)cc3[nH]2)c([N+](=O)[O-])cc1OC 14.8%
Cc1ccc(OCC(=O)Nc2ccc(N3CCN(C(=O)c4ccc(C)cc4)CC3)cc2)cc1 -2.61%
O=C(CSc1ccccc1)Nc1ccc(S(=O)(=O)Nc2ncccn2)cc1 3.64%
Cc1ccc(NC(=O)CCNS(=O)(=O)c2cc(Br)cnc2N)c(Cl)c1 6.45%
Cc1ccc(NC(=O)c2cc([N+](=O)[O-])ccc2N2CCCC2)cc1 9.65%
O=C(Oc1ccc(OC(=O)c2ccco2)c(S(=O)(=O)c2ccc(Cl)cc2)c1)c1ccco1 4.36%
CC1=CC2=NC(=O)/C(=C/c3coc4ccc(Cl)cc4c3=O)C(=N)N2O1 7.94%
Cc1cc2nc(N=C(N)N)nc(C)c2cc1C 9.31%
Cc1cc(Cl)ccc1OCCCC(=O)NN 2.87%
C=CCc1cccc(/C=N/NC(=O)c2ccccc2Br)c1O -2.15%
O=C(Cn1cc(C(F)(F)F)ccc1=O)N1CCN(S(=O)(=O)c2ccc(Cl)cc2)CC1 0.58%
FC(F)(F)c1cc(-c2cccs2)nc2ncnn12 14.3%
COc1ccccc1/C=N/NC(=O)c1sc(C)nc1C 5.02%
Cc1ccc(N2C(=O)c3ccccc3C2=O)cc1Cl -2.81%
Cc1oc(C(=O)O)cc1COc1ccc2c3c(c(=O)oc2c1)CCC3 5.26%
CCc1nnc(NS(=O)(=O)c2ccc(NC(=S)NC(=O)c3ccc(Br)cc3)cc2)s1 21.6%
O=C(O)C(c1ccccc1)C1(O)CCCC1 (stereo not given) 16.5%
O=[N+]([O-])c1ccc(S(=O)(=O)Nc2nc3ccccc3nc2Nc2ccccc2)cc1 2.42%
N=c1c2c3c(sc2nc2n1CCC2)CCCC3 7.32%
Cc1cccc2cc(COC(=O)c3cccc([N+](=O)[O-])c3)c(=O)[nH]c12 3.82%
Cc1[nH]nc2c1C(c1ccc(-c3ccc(Cl)cc3)o1)C(C#N)=C(N)O2 (stereo not given) -0.1%
Cc1ccc(NS(=O)(=O)c2ccc(NS(=O)(=O)c3cccs3)cc2)cc1 -3.61%
CC(C)c1ccc(-c2csc(NC(=O)c3cccs3)c2C(=O)O)cc1 8.46%
O=C(O)c1ccccc1C(=O)c1ccc(Sc2ccc(Cl)cc2)c([N+](=O)[O-])c1 17.6%
CCS(=O)(=O)N1CCC(C(=O)NCc2cccc(OC)c2)CC1 -2.58%
CCn1c(O)c(N=NC(=O)C(O)c2ccccc2)c2ccccc21 (stereo not given) 5.57%
NS(=O)(=O)c1ccc(CCNC(=O)CSc2ccc(Cl)cc2)cc1 9.38%
CNC(=S)N/N=C/c1ccc(-c2ccc(Cl)c([N+](=O)[O-])c2)o1 3.04%
Cc1cc2cc(C(c3nnnn3Cc3ccco3)N3CCc4ccccc4C3)c(=O)[nH]c2cc1C (stereo not given) 14%
O=C(O)c1ccc(-c2ncc[nH]2)cc1 2.64%
CC(=O)c1ccc(N2CCN(C(=S)NCCCN(C)C)CC2)cc1 6.58%
COc1cc(/C=C/C(=O)O)cc(S(=O)(=O)Nc2ccccc2Cl)c1OC 5.83%
c1ccc(CSCc2cn3ccccc3n2)cc1 -5.43%
CCc1nnc(NS(=O)(=O)c2ccc(NC(=S)NC(=O)/C=C/c3ccccc3)cc2)s1 13.3%
O=C1c2ccccc2C(=O)N1Cc1ccco1 3.2%
COc1ccccc1NC(=S)N1CCCC1 8.78%
COCc1c(C(=O)OC)nnn1-c1ccccc1 -5.18%
Cc1ccc(S(=O)(=O)N(C)Cc2ccc(C(=O)N/N=C/c3ccc(OC(F)F)cc3)cc2)cc1 -2.98%
COc1ccccc1C(=O)Nn1c(C2CCC2)nc2ccccc2c1=O 28.5%
Cc1cc(NC(=O)Nc2cccs2)no1 6.28%
CCOC(=O)N1CCN(C(=O)C(=O)NNC(=O)COc2ccc(Cl)c(C)c2)CC1 3.22%
CCN1CCCC1CNC(=O)C(=O)Nc1ccccc1 (stereo not given) 4.81%
CCOc1cc(/C=N/N=C2/NC(=O)C(CC(=O)O)S2)ccc1OCc1ccc(Cl)cc1 (stereo not given) 9.38%
COC(=O)c1ccc(OC(=O)CCN2c3ccccc3Sc3ccccc32)cc1 -4.42%
COc1ccc(C(=O)C(/C=N/O)=N/Nc2ccc(F)cc2)cc1 4.27%
Cc1c(N/C=C/C(=O)c2ccc(Cl)cc2)c(=O)n(-c2ccccc2)n1C 4.02%
Cc1cccn2c(=O)c3cc(C(=O)NCC4CCCO4)c(=N)n(CCN4CCOCC4)c3nc12 (stereo not given) 8.4%
Cn1c(SCC(=O)Nc2nccs2)nnc1C12CC3CC(CC(C3)C1)C2 6.61%

inhibition, active:
O=C(NCCc1ccccc1)C1CCCN(C(=O)NC2CCCCC2)C1 (stereo not given) 28.2%
CC1(C)Oc2ccc3ccc(=O)oc3c2-c2cn[nH]c21 26.5%
CCCOc1nc2c(c(=O)n(C)c(=O)n2C)n1CCC 24.2%
CC(=NCc1ccncc1)C1=C(O)c2ccccc2C1=O 23.6%
